Compound activity: PubChem BioAssay, National Center for Advancing Translational Sciences (NCATS)
Pf Dd2 inh = qHTS Primary assay for Inhibitors of Plasmodium falciparum Dd2 growth in vitro. P. falciparum Dd2 growth, SYBR Green, 72 h. Potency, µM (highest dose often 28.9 µM), actives largely listed as inhibitors. 120,000 tested, 4.3% active; active = well fitted inhibition curve with a large enough effect; also: nearly all actives have a fitted effect of over 65% in size
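Infected erythrocytes (Dd2, 0.3% parasitemia, 2.5% hematocrit final) are added to compound in RPMI-1640/Albumax II medium, grown 72 h at 37C in low oxygen, then lysed with saponin/Triton-X containing SYBR Green and read by fluorescence.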
Hits are given with their value; n = inactive; [ ] = another dose, or the depositor's remark. Many of the other results were omitted from the sample, so hits are more common in it than they were.

SMILES	Pf Dd2 inh
O=C(N1CC[C@@H](c2ccc3ccccc3c2)[C@H](O)C1)C1(Cn2ccnc2)CC1	n
COc1ccccc1C(=O)N1CCC2(C1)C(=O)N(C)c1ccccc12 (centres undefined)	n
CC1=C[C@@H](CNC(=O)Nc2ccccc2)[C@H](C(C)C)C[C@H]1CC(=O)NCc1cccnc1	n
O=C(OCc1ccccc1)N1CCn2cc(C(=O)N3CCOCC3)nc2C1	n
CCc1nc2c(c(-c3ccc(O)cc3)n1)CCN(Cc1ccccc1C(F)(F)F)CC2	1.78µM
COCCNC(=O)c1ccc2c(c1)N(C)C(CC(=O)NC(C)(C)CO)CO2 (centres undefined)	n
COc1ccc(CC2CCOC3(CCN(C(=O)c4cc5ccccc5[nH]4)CC3)C2)cc1 (centres undefined)	n
Cc1cc(Br)ccc1NC(=O)Cn1cc(S(=O)(=O)N2CCN(c3ccccc3F)CC2)c2ccccc2c1=O	n
O=C(c1ccccc1C(F)(F)F)N1CCC(CO)(CN2CCCC2)CC1	n
CC1CCN(S(=O)(=O)c2ccc3nc(Nc4cccc(C(F)(F)F)c4)ccc3c2)CC1	4.47µM
COc1cccc(S(=O)(=O)N2CCCCC2c2nc(-c3cnccn3)n[nH]2)c1 (centres undefined)	n
NC(=O)C1CCN([C@H]2[C@@H]3OC[C@@H](O3)[C@@H](NCc3ccc4c(c3)OCO4)[C@@H]2O)CC1	n
COCCCNC(=O)c1nc2nc(-c3ccccc3)c(Cl)cc2n1C	n
O=C(CCc1nc2ccccc2s1)N1CCC(c2noc(-c3ccccn3)n2)C1 (centres undefined)	n[5.79 µM]
O=C1NCCCc2[nH]c(-c3cnn(-c4ccc(F)cc4)c3)nc21	n
Cc1ccc(N2C(=O)c3n[nH]c(C)c3C2c2ccc(Cl)cc2)cc1 (centres undefined)	n
COC1CCOC2(CCN(C(=O)COc3ccccc3)CC2)C1 (centres undefined)	n
CC(=O)N1CCC(c2nnc3n2CCNC3)CC1	n
O=C1c2c(nc(CNCc3cccnc3)n2Cc2ccccc2)NCCN1CC1CCOCC1	n
O=C1CCCCCN1C1CCN(Cc2cccnc2)CC1	n
Cc1noc(C)c1-c1cc2cc(CO)oc2c(-c2ccc(F)c(Cl)c2)n1	n
O=C(Nc1ccc([C@@H](O)[C@H]2COCC(=O)N2Cc2ccc(F)cc2)cc1)c1cccs1	n
CC(Cc1ccccn1)N(C)C(=O)Cc1ccc(F)c(F)c1F (centres undefined)	n
CCC(Cc1ccccc1)NC(=O)Cn1ncc2c3ccccc3n(Cc3ccc(F)cc3)c2c1=O (centres undefined)	n
CN1CCN(C(=O)[C@@H]2CCC[C@@H](NC(=O)c3nc4ccccc4s3)CN(C)C(=O)C2)CC1	n
SMILES	Pf Dd2 inh
Cc1ccc(S(=O)(=O)c2c(Nc3ccccc3)sc(C(=O)c3ccc4c(c3)OCO4)c2N)cc1	13µM
Cc1noc(C)c1[S+](=O)([O-])N1CCCC2(C1)C(=NC1CCCC1)NC(=O)N2c1cc(F)cc(F)c1 (centres undefined)	n
COc1ccc(CN2C[C@@H](F)[C@@H](OCc3nc4ccc(C(F)(F)F)cc4[nH]3)C2)cn1	n
c1ccc(Oc2cc3c(cn2)NCCN(Cc2ccsc2)C3)cc1	n
COc1cccc(C2CC(=O)Nc3cc4c(cc32)OCO4)c1OC(C)C (centres undefined)	n
CC(C)OCCCNc1ncnc2c1CN(C1CCC1)C(=O)CN2C	n
COc1ncc(CN2CCc3c(n(Cc4cccnc4)n(-c4ccccc4)c3=O)C2)cn1	n
CC(=O)c1ccc(NC(=O)O[C@@H]2CO[C@H]3[C@@H]2OC[C@@H]3NS(=O)(=O)Cc2ccccc2)cc1	n
COCCc1nn2c(=O)cc(COC(=O)c3cccs3)nc2s1	n[5.79 µM]
CC(C)NC(=O)N1CCC2(CC1)CN(C(=O)c1ccc3[nH]ccc3c1)Cc1ccccc1O2	13µM
c1ccc(-c2nc(-c3ccncc3)no2)c(OC2CCNC2)c1 (centres undefined)	12.6µM
CCOC(=O)C1(Cc2ccc(F)cc2)CCCN(C(=O)c2ccco2)C1 (centres undefined)	n
Cc1ccc(OCC(=O)N2CCCC2c2nc(C3CCOCC3)no2)cc1 (centres undefined)	n
Cc1ccc(CN2C[C@@H]3C(=O)N(CCCN4CCCC4=O)C(=O)[C@@H]3C2)c(C)c1	n
COC[C@H]1CCCN1C(=O)CC[C@H]1CNC(=O)[C@@H]2[C@@H](CCN2CC2CC2)N1C	n
O=C(C1CCCCC1)N1CC[C@H](c2nc3ccc(C(F)(F)F)cc3[nH]2)C1	n
COc1ccc(-c2csc3ncnc(Nc4cccc(F)c4)c23)cc1	n
Cc1nn(-c2ccc(F)cc2)c(Oc2ccc(F)cc2F)c1CCC(=O)N1CCCC1	n
C[S+](=O)([O-])CCn1ncc2cc(OCc3cccc(-c4ccccc4F)c3)ccc21	n
COc1ccc(-c2c3c(=O)n(C)c(=O)n(C)c3c3c(-c4cccc(C)c4)nc4ccccc4n23)cc1	n
Cc1cnc(-c2ccccc2)n1C1CCCNC1 (centres undefined)	6.31µM
Cc1cn2nnc(C(=O)NC3CCCCCCC3)c2c(=O)[nH]1	7.94µM
CCn1cnnc1CC1CCCN(S(=O)(=O)c2ccccc2C)C1 (centres undefined)	n
O=C(NCCn1cc(SCc2ccccc2Cl)c2ccccc21)c1cccs1	11.2µM
CCOC(=O)c1cnc2ccc(OCC)cc2c1NCCc1ccc(OC)c(OC)c1	4.5µM
SMILES	Pf Dd2 inh
CC1(C)[C@H](Cc2cc(CO)on2)C[C@@H]1NS(=O)(=O)c1ccc(F)cc1	n
CNC(=O)C1(C)CN(Cc2ccccc2)Cc2ccc(Nc3ccccc3)nc21 (centres undefined)	10µM
COCCNC(=O)C1c2ccccc2C(=O)N(Cc2ccccc2)C12CCCC2 (centres undefined)	n
O=C(CC1CCCCN(Cc2ccccc2)C1=O)Nc1ccc(F)cc1F (centres undefined)	n
CCN(CC)CCNC(=O)c1ccc2c(c1)N(Cc1ccccc1)C(=O)c1ccccc1S2=O (centres undefined)	n
COc1ccc(CCC(=O)NC(C)C(=O)N2CCN(c3ccccn3)CC2)cc1 (centres undefined)	n
Cc1ccc(CNC(=O)c2nnn3cc(-c4ccc(F)cc4)[nH]c(=O)c23)cc1	n
O=C(Nc1ccc(F)cc1)c1ccn2cncc2c1	n
O=C(NC1CCCCC1)c1ccc(CSc2nc3ccncc3n2Cc2cccc(F)c2)cc1	11.2µM
O=C(CC[C@@H]1CNC(=O)[C@@H]2C[C@H](NC(=O)Nc3ccc(F)cc3F)CN12)NCc1ccccc1	n
O=C(c1ccccc1F)N1CCC2(CC1)C(=NC1CCCCC1)NC(=O)N2c1cc(F)cc(F)c1	n
CN(c1ccccc1)c1ccc2nnc(-c3cc(C(=O)NCc4ccncc4)ccn3)n2n1	n
Fc1ccc(CN2CCOC[C@H](Oc3ccccc3)C2)cc1	13µM
CCc1nc2c(c(-c3ccc(Cl)cc3)n1)CCN(Cc1ccc(NC(C)=O)cc1)CC2	2.5µM
Cc1ccc(CSc2cn(CC(=O)N3CCCCC3)c3ccccc23)cc1	n
Cc1ccnc(NC(=O)Cn2nc3c(cc2=O)CCCCC3)c1	n
